Sampled rows, rich in hits. Any-hit rate of the full collection: about 19%.
IL-1B inflam inh – inhibitors of inflammasome signaling (IL-1 beta secretion); THP-1 LPS/ATP IL-1B secretion, AlphaLISA, 16 h; active compounds read low; activity change, % at 57.5 µM; AID 743279; hit rate 4.7% among 360,000; in the data active = activity change below about -50%; inconclusive = mostly about -30% to -49%
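Secreted IL-1B measured by AlphaLISA bead assay after 16 h compound exposure of THP-1 cells; compounds (final up to 57.5 uM) added 1 h before LPS (250 ng/mL) and ATP (1.25 mM) stimulation; lower signal means less secretion.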
TDP1 cell CPT – DT40-hTDP1 cell growth loss with CPT. hit rate 12% among 420,000. Potency, µM (highest dose often 46.2 µM), usual class: inhibitors. chicken DT40 Tdp1-/-;hTDP1 cells + 20 nM CPT, ATP luminescence, 48 h; also: nearly all actives have a fitted effect of over 55% in size
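Cell growth measured by CellTiter-Glo luminescence after a minimum 48 h, 37 C compound exposure with 20 nM CPT in Tdp1-knockout DT40 cells stably expressing hTDP1, seeded 400/well; qHTS titration format.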
HT1080 IDH1KD tx – kills HT-1080 cells with IDH1 knockdown; HT-1080 IDH1 knockdown viability, ATP luminescence, 48 h; Potency, µM (titrated, usually from 46.1 µM), actives largely listed as cytotoxic; hit rate 2% among 360,000; AID 686971
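Luminescent ATP read-out (CellTiter-Glo, 10 min at room temperature) after 48 h compound exposure at 37 °C gave viability of IDH1-knockdown HT-1080 cells. Activity was normalised to DMSO and cell-free wells, then fitted as concentration-response curves.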
TDP1 cell noCPT – qHTS for Inhibitors of human tyrosyl-DNA phosphodiesterase 1 (TDP1): qHTS in cells in absence of CPT. DT40 Tdp1-/- hTDP1 cells, no CPT, ATP luminescence, 48 h. Potency, µM (series often up to 46.2 µM), usual class: inhibitors. hit rate 15% among 420,000. AID 686978, 2013; also: nearly all actives have a fitted effect of over 55% in size
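Readout: luminescence from CellTiter-Glo after 30 min in the dark at RT. Cells: DT40 Tdp1-/- with stable hTDP1, 400/well. Exposure: compounds alone, ≥48 hr, 37 °C.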
HT1080NT lethal – kills 2HG-producing HT-1080-NT fibrosarcoma cells | Potency, µM (titrated, usually from 46.1 µM), hits mostly cytotoxic | hit rate 1.6% among 360,000 | HT-1080-NT fibrosarcoma viability, CellTiter-Glo ATP luminescence, 48 h | AID 686970;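 also: NT is the 2HG producing partner of a matched IDH1 knockdown line; nearly all actives have a fitted effect of over 55% in size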
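Fibrosarcoma NT cells, 750 per well in 5% FBS RPMI, were exposed to compound for 48 hours. Viability: CellTiter-Glo luminescence.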
A number is an active result; – = inactive; ? = inconclusive; · = no result given; [ ] = dose if it differs, or a comment. Unless noted, calls follow the shape of the dose curve; as a rule, active = well fitted curve in the direction sought with a large enough effect; inconclusive = small, poorly fitted or top-dose-only effect, or another doubt; inactive = no such curve, though single readings can be large; an effect the other way counts as inactive or inconclusive.

SMILES	IL-1B inflam inh	TDP1 cell CPT	HT1080 IDH1KD tx	TDP1 cell noCPT	HT1080NT lethal
COc1ccc(C(=O)Nc2cccc([N+](=O)[O-])c2)cc1Br	–	–	–	–	?
Cc1ccccc1C(=O)N1CCN(c2ncnc3c2cnn3-c2ccccc2)CC1	?	21µM	–	23µM	–
COc1ccccc1NC(=O)C1CCC(CNS(=O)(=O)c2ccc3c(c2)CC(C)N3C(C)=O)CC1 (stereo unspecified)	·	10µM	·	10µM	·
COc1ccc(Sc2ccc(-c3nc4cnccn4c3NC3CCCCC3)cc2OC)cc1	?	14.6µM	–	13µM	–
COc1ccccc1NC(=O)N(Cc1nnc2n1CCCCC2)c1ccc(F)cc1	·	–	·	–	·
O=C1C=CN2CCCCC2CC1 (stereo unspecified)	–	10µM	–	16µM	–
O=C(Cc1ccccc1)Nc1cccc(-c2nnc(-c3ccco3)o2)c1	–	?	–	15µM	–
Cc1cc(Cl)ccc1OCCCC(=O)NC1CCN(C)CC1	–	–	?	?	?
COc1ccc(/C=C/C(=O)N(c2ccccn2)C2CCCCC2)cc1OC	–	23µM	–	?	–
CCc1ccc(-c2csc(NC(=O)C3=COCCO3)n2)cc1	–	12µM	–	?	–
COc1cc(OC)c2c(C)cc(=O)oc2c1C(CCN1CCOCC1)c1ccc(N(C)C)cc1 (stereo unspecified)	–	5.2µM	–	16µM	–
COc1cccc(/C=N/Nc2ccnc(=O)[nH]2)c1O	–	0.023µM	?	0.065µM	?
O=C(NCCc1ccccc1)c1nn(-c2ccccc2Cl)nc1CO	·	12µM	·	13µM	·
O=C(Cn1ncc(Cl)c(Cl)c1=O)N1CCc2ccccc21	-109	4.6µM	2.9µM	6.5µM	4.6µM
COc1cc(SC)ccc1C(=O)N1CCCCCC1	–	?	–	–	–
O=C(Nc1cccc(Cl)c1)Nc1c[nH]c(=O)[nH]c1=O	–	–	–	–	–
COc1ccc(-c2cnc3c(NC(C)=O)cc(-c4cccc(C(=O)N(C)C)c4)cn23)cc1OC	–	21µM	–	13µM	–
CCN1CC(c2ccccc2)C(c2ccc(Cl)cc2)=N1 (stereo unspecified)	–	–	–	–	–
CCCCNC(=O)c1nn(C)c2c1CSc1ccccc1-2	·	16µM	·	?	·
CC1(C)CC(=O)C2=C(C1)OC1=C(C(=O)CC(C)(C)C1)C2c1cc([N+](=O)[O-])cc([N+](=O)[O-])c1O	–	?	?	?	–
Cc1ccc(S(=O)(=O)Nc2cc3c(cc2Cl)n(C)c(=O)c(=O)n3C)cc1	·	–	·	–	·
C[C@@H]1C=C(C(=O)NCc2ccccc2)O[C@H](OCc2ccc(CO)cc2)C1	–	–	–	–	–
O=C(NNC(=O)c1ccco1)c1ccccc1	–	–	–	–	–
OCCCNCc1cc2cc3c(cc2nc1N1CCN(c2cccc(Cl)c2)CC1)OCO3	·	–[9.04 µM]	·	–	·
Cc1ccc(S(=O)(=O)N2CCN(c3ncnc4scc(-c5ccc(F)cc5)c34)CC2)cc1	–	?	–	15µM	–
SMILES	IL-1B inflam inh	TDP1 cell CPT	HT1080 IDH1KD tx	TDP1 cell noCPT	HT1080NT lethal
CCN(CC)c1cc2c(cc1F)c(=O)c(S(=O)(=O)c1ccc(OC)cc1)cn2CC	·	16µM	·	15µM	·
CCCCCn1c(=O)[nH]c2cc(C(=O)NCc3ccccn3)ccc2c1=O	–	–	–	–	–
Cc1ccc([C@@H]2[C@@H]3C(=O)N(c4ccccc4)C(=O)[C@@H]3[C@]3(C)C(=O)N(Cc4ccc(-c5ccccc5)cc4)CC(=O)N23)o1	–	18.4µM	–	?	–
O=C1NC[C@@H](Cc2ccc(O)cc2)N(CCc2cc(C(F)(F)F)cc(C(F)(F)F)c2)C1=O	–	?	–	–	–
COC(=O)C1=C(C)N(Cc2ccccc2)C(=NCCCCO)N[C@H]1c1ccccc1	–	?	–	?	–
COc1ccccc1/C=N/NC(=O)c1nnn(-c2nonc2N)c1-c1cccs1	–	23µM	–	–	–
O=C(NCc1ccc2[nH]c3c(c2c1)CCCC3)c1ccc(S(=O)(=O)N2CCOCC2)cc1	–	–	–	?	–
Cc1ccccc1NC(=O)c1cccc(NC(=O)CCC(=O)O)c1	–	–	–	–	–
COc1ccc(S(=O)(=O)c2cn(C)c3cc(N4CCCCCC4)c(F)cc3c2=O)cc1	·	18µM	·	15µM	·
CC[C@@H]1C=C(C(=O)O)[C@H](c2ccc(C)cc2)N1S(=O)(=O)c1ccc(C)cc1	–	–	–	–	–
Cc1ccc(-n2c(SCC(=O)NCc3ccco3)nc3sc4c(c3c2=O)CC(C)(C)SC4)cc1	–	–	–	–	–
CCOc1ccc(-c2cc(C(=O)NCCCn3ccnc3)c3cc(Br)ccc3n2)cc1	-99.1	11.6µM	?	10.3µM	?
CCOC(=O)C1=CC[C@H]2c3c(c4ccc(OC)cc4n3C)C(=O)C1N2S(=O)(=O)c1ccc(C)cc1	–	5.8µM	?	4.6µM	18µM
O=C(CCCOc1ccc(Cl)cc1Cl)N/N=C\C1CCCCC1	-50.5	–	–	–	–
CCCCCNc1nc2sc3c(c2c(=O)n1-c1cccc(Cl)c1)CCN(C)C3	-57	12µM	?	12µM	15µM
Cc1ccc(C(=O)N/N=C/c2cccnc2)cc1Cl	–	–	–	–	–
Cc1ccc2nc3c(cc(C(=O)NC4CCCC4)c(=N)n3C3CCCCC3)c(=O)n2c1	–	?	–	?	–
COc1ccc(Cl)cc1S(=O)(=O)n1cnc2ccccc21	–	23µM	–	?	–
CC(C)C(=O)N1c2nc(C(C)C)nn2C2(CCCCC2)[C@@H]2CCCC[C@@H]21	·	6.51µM	·	4.61µM	·
CCN(CC)CCn1c(=S)[nH]c2cc(C(=O)NCc3ccc(C)cc3)ccc2c1=O	–	–	–	–	–
O=C(CCc1ccc(O)cc1)N/N=C/c1coc2ccccc2c1=O	·	–	–	?	–
O=C(NCCSCc1ccco1)Nc1ccc(Cl)cc1	–	?	–	12µM	–
COCCNC(=O)c1ccc2c(=O)n(CCOC)c(SCC(=O)c3c[nH]c4ccccc34)nc2c1	·	23µM	·	13µM	·
CCOc1ccc(S(=O)(=O)N2CCC(C(=O)NCc3ccccn3)CC2)cc1	–	–	–	–	–
CCCn1cc(S(=O)(=O)c2ccc(C)cc2)c(=O)c2cc(F)c(N3CCCC3)cc21	·	?	·	–	·

High-throughput results from PubChem.
